The source made the active and inactive calls. How the source made its calls: active means hit-call score of the fitted dose curve at least 0.9, where 1 is the maximum; inactive means score below 0.9.
Legend:
[1] = read-out: Vascular endothelial growth factor receptor 2 (Homo sapiens) (UniProt P35968); test: BSK_4H_VEGFRII: BioMAP Diversity Plus: 4H Assay for Vascular endothelial growth factor receptor 2 (VEGFR2) Biomarker Activity (AID 2283031); conditions: primary human endothelial cells (HUVEC); actives raise or lower the signal
Procedure, shortened: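 In this multiplexed HUVEC system, biomarker ELISA was performed after 24 h chemical exposure. Parallel SRB staining (TCA fixation, 560 nm) tracked cytotoxicity; DMSO served as baseline.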

[2] = read-out: Human Leukocyte Antigen - DR isotype (HLADR), HLA-DRA (gene 3122); test: BSK_BE3C_HLADR: BioMAP Diversity Plus: BE3C Assay for Human Leukocyte Antigen - DR isotype (HLADR) Biomarker Activity (AID 2283032); conditions: primary human bronchial epithelial cells; actives raise or lower the signal
Procedure, shortened: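 Human primary bronchial epithelial cells in the BE3C system were exposed to chemicals for 24 h, after which HLA-DR levels were quantified by ELISA. Activity was fitted bidirectionally, gain or loss of signal, against DMSO as negative control and baseline.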

[3] = read-out: Vascular cell adhesion molecule 1 (VCAM1), VCAM1 (gene 7412); test: BSK_4H_VCAM1: BioMAP Diversity Plus: 4H Assay for Vascular cell adhesion molecule 1 (VCAM1) Biomarker Activity (AID 2283033); conditions: primary human endothelial cells (HUVEC); actives raise or lower the signal;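 on outcome: cell-surface VCAM-1 protein measured by ELISA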
Procedure, shortened: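 Primary human umbilical vein endothelial cells were exposed to chemicals for 24 h, after which VCAM-1 was quantified by ELISA. Responses were fitted bidirectionally against DMSO as negative control and activity baseline.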

[4] = read-out: Interferon-gamma inducible Protein 10 (IP10), CXCL10 (gene 3627); test: BSK_BE3C_IP10: BioMAP Diversity Plus: BE3C Assay for Interferon-gamma inducible Protein 10 (IP10) Biomarker Activity (AID 2283034); conditions: primary human bronchial epithelial cells; actives raise or lower the signal
Procedure, shortened: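 Human primary bronchial epithelial cells were exposed to chemicals for 24 hours, after which IP-10 levels were measured by ELISA. Data were fitted bidirectionally against DMSO, which served as the negative control and activity baseline.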

[5] = read-out: Monokine induced gamma interferon (MIG), CXCL9 (gene 4283); test: BSK_BE3C_MIG: BioMAP Diversity Plus: BE3C Assay for Monokine induced gamma interferon (MIG) Biomarker Activity (AID 2283035); conditions: primary human bronchial epithelial cells; actives raise or lower the signal;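 further: MIG protein measured by ELISA in BE3C cultures after 24 h of dosing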
Procedure, shortened: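 MIG level was determined by ELISA after 24 h chemical treatment of primary human bronchial epithelial cells. Values were fitted bidirectionally with DMSO as the negative control and activity baseline.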

[6] = read-out: Transforming growth factor beta 1 (TGFb1), TGFB1 (gene 7040); test: BSK_BE3C_TGFb1: BioMAP Diversity Plus: BE3C Assay for Transforming growth factor beta 1 (TGFb1) Biomarker Activity (AID 2283036); conditions: primary human bronchial epithelial cells; actives raise or lower the signal
Procedure, shortened: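 Human primary bronchial epithelial cells (BE3C system) were dosed with chemical and TGF-b1 levels measured by ELISA at 24 h. Activity was fitted bidirectionally relative to DMSO negative control as baseline.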

[7] = read-out: Plasminogen activator inhibitor-1 (PAI1), SERPINE1 (gene 5054); test: BSK_BE3C_PAI1: BioMAP Diversity Plus: BE3C Assay for Plasminogen activator inhibitor-1 (PAI1) Biomarker Activity (AID 2283037); conditions: primary human bronchial epithelial cells; actives raise or lower the signal
Procedure, shortened: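 Human primary bronchial epithelial cells were exposed to chemical for 24 h, then PAI-1 was quantified by ELISA. Activity was fitted bidirectionally relative to the DMSO negative control baseline.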

[8] = read-out: urokinase plasminogen activator (uPA), PLAU (gene 5328); test: BSK_BE3C_uPA: BioMAP Diversity Plus: BE3C Assay for urokinase plasminogen activator (uPA) Biomarker Activity (AID 2283038); conditions: primary human bronchial epithelial cells; actives raise or lower the signal;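 further: uPA protein level quantified by ELISA in cell cultures; uPA read one day after compound addition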
Procedure, shortened: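 Using confluent primary human lung bronchial epithelial cultures, we dosed chemicals, waited 24 h, then ran a uPA ELISA, fitting bidirectionally against DMSO.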

[9] = read-out: Urokinase-type plasminogen activator receptor (uPAR), PLAUR (gene 5329); test: BSK_BE3C_uPAR: BioMAP Diversity Plus: BE3C Assay for Urokinase-type plasminogen activator receptor (uPAR) Biomarker Activity (AID 2283039); conditions: primary human bronchial epithelial cells; actives raise or lower the signal;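 further: uPAR protein level measured by ELISA on the cells; cells exposed to compound for one day before measurement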
Procedure, shortened: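 Primary human bronchial epithelial cells were dosed with chemical and harvested 24 h later; uPAR was quantified by ELISA. Activity was fitted bidirectionally against DMSO as negative control and baseline.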

[10] = read-out: Interleukin-6 (IL6), IL6 (gene 3569); test: BSK_CASM3C_IL6: BioMAP Diversity Plus: CASM3C Assay for Interleukin-6 (IL6) Biomarker Activity for (AID 2283040); conditions: primary human coronary artery smooth muscle cells; actives raise or lower the signal

COc1cc2c(c(OC)c1OC)-c1ccc(OC)c(=O)cc1[C@@H](NC(C)=O)CC2
outcome [1]: inactive
AC50 [2]: 470 nM (active)
outcome [3]: inactive
outcome [4]: inactive
outcome [5]: inactive
outcome [6]: inactive
AC50 [7]: 148 nM (active)
outcome [8]: inactive
outcome [9]: inactive
AC50 [10]: 148 nM (active)

CCCCCCCC1CCC(=O)O1 (stereo not given)
outcome [1]: inactive
outcome [2]: inactive
outcome [3]: inactive
outcome [4]: inactive
outcome [5]: inactive
outcome [6]: inactive
outcome [8]: inactive
outcome [9]: inactive
outcome [10]: inactive

CCCOc1ccc(S(=O)(=O)N2CCN(CC)CC2)cc1-c1nc2c(CC)n(Cc3ccccn3)nc2c(=O)[nH]1
outcome [1]: inactive
outcome [2]: inactive
outcome [3]: inactive
outcome [4]: inactive
outcome [5]: inactive
outcome [6]: inactive
outcome [8]: inactive
outcome [9]: inactive
outcome [10]: inactive

OCC(CO)(CO)CO
outcome [1]: inactive
outcome [2]: inactive
outcome [3]: inactive
outcome [4]: inactive
outcome [5]: inactive
outcome [6]: inactive
outcome [7]: inactive
outcome [8]: inactive
outcome [9]: inactive
outcome [10]: inactive

C[C@@H](Oc1ccc(CNC(=O)c2cccnc2Oc2ccc3c(c2)OCO3)c(F)c1)C(=O)O
outcome [1]: inactive
outcome [2]: inactive
outcome [3]: inactive
outcome [4]: inactive
outcome [5]: inactive
outcome [6]: inactive
outcome [8]: inactive
outcome [9]: inactive
outcome [10]: inactive

c1ccc2c(c1)-c1cccc3c1c-2cc1ccccc13
outcome [1]: inactive
outcome [2]: inactive
outcome [3]: inactive
outcome [4]: inactive
outcome [5]: inactive
outcome [6]: inactive
outcome [8]: inactive
outcome [9]: inactive
outcome [10]: inactive

CCCCOC(=O)c1ccccc1
outcome [1]: inactive
outcome [2]: inactive
outcome [3]: inactive
outcome [4]: inactive
outcome [5]: inactive
outcome [6]: inactive
outcome [7]: inactive
outcome [8]: inactive
outcome [9]: inactive
outcome [10]: inactive

c1ccc(C(O[C@@H]2CCCN(CCc3ccc4c(c3)OCO4)C2)c2ccccc2)cc1
outcome [1]: inactive
AC50 [2]: 20000 nM (active)
AC50 [3]: 26900 nM (active)
outcome [4]: inactive
outcome [5]: inactive
outcome [6]: inactive
outcome [8]: inactive
outcome [9]: inactive
outcome [10]: inactive

CCCCC(CC)C(=O)OCCOCCOCCOC(=O)C(CC)CCCC (stereo not given)
outcome [1]: inactive
outcome [2]: inactive
outcome [3]: inactive
outcome [4]: inactive
outcome [5]: inactive
outcome [6]: inactive
outcome [7]: inactive
outcome [8]: inactive
outcome [9]: inactive
outcome [10]: inactive

CCc1cccc(CC)c1N
outcome [1]: inactive
outcome [2]: inactive
outcome [3]: inactive
outcome [4]: inactive
outcome [5]: inactive
outcome [6]: inactive
outcome [7]: inactive
outcome [8]: inactive
outcome [9]: inactive
outcome [10]: inactive

— PubChem BioAssay (EPA / NIEHS)
